From PubChem BioAssay AID1626 (SRMLSC, 2009) come the findings set out here.

The campaign covered roughly 220,000 compounds. About 2,000 (0.91%) were called active. About 2% were inconclusive and are not listed. Only a sample is shown. Results with a measured potency or affinity are listed apart. Values without a mark were called inactive. Cut-off read from the data, not from the text of the source: inconclusive = inhibition above about 80% without an active follow-up result; inactive = below that; test concentration not stated here.

A short description of this experiment: M. tuberculosis H37Rv growth inhibitors, H37Rv strain (AID 1626).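 Note: bacteria incubated seven days before Alamar blue readout; 0% = bacteria only wells and 100% = bacteria with antibiotic wells.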 The note with it: hits give high values, concentration not given here.
What is called inhibition is the relative decrease from the control value, in per cent. In the case of `CC(C)(C)NC(=O)Cn1c(Cl)nc2ccccc21`, the inhibition is -2.82%.

As for `CC(=O)Nc1cccc(-c2csc(N)n2)c1`, the inhibition is 1.85%.

In the case of `COc1ccc(OCc2csc(N)n2)cc1`, the inhibition was -2.49%.

In the case of `Nc1nc(-c2ccccc2)cs1`, the inhibition was 56.7%.

In the case of `COc1ccc(-c2csc(N)n2)cc1`, the inhibition is 84.2%.

Regarding `Nc1nc(-c2ccc3ccccc3c2)cs1`, the inhibition was 67.7%.

For the compound `Fc1cccc(-c2csc(-c3ccno3)n2)c1`, the inhibition is 0.3%.

`Nc1nc(-c2ccc(-c3ccccc3)cc2)cs1`: the inhibition was -0.75%.

For `Cc1ccc(OCc2csc(N)n2)cc1`, the inhibition is 2.65%.

As to `CCCCOc1ccc(NC(=O)C(=O)NCCC2=CCCCC2)cc1`, the inhibition is -6%.

Consider `Cc1ccc(NC2=NC3(CCCC3)N=C(N)N2)c(C)c1`, for which the inhibition was -0.52%.

`CCC1CCCCN1C(=O)CSc1nnc(CNC(=O)COc2ccc(Cl)cc2)o1` (configuration not stated): the inhibition was 0.62%.

In the case of `CC(=O)Nc1ccc(C(=O)NCC(=O)OCc2ccccc2F)cc1`, the inhibition was 8.24%.

For the compound `C=CCNC(=O)c1sc(-c2ccccc2)nc1C`, the inhibition is -4.4%.

Turning to `COCCn1c(SCC(=O)N2CCN(c3ccccc3)CC2)nc2c(c1=O)SC(C)C2` (configuration not stated), the inhibition was -6.25%.

Regarding `O=C(COC(=O)c1cccs1)NCC1CCCO1` (configuration not stated), the inhibition is -10.3%.

With `COC(=O)Nc1ccc(S(=O)(=O)NCc2ccccn2)cc1`, the inhibition is 4.77%.

Turning to `Cc1ccc2c(c1)C1CN(C)CCC1N2C(=O)c1cccc(S(=O)(=O)N(C)C)c1` (configuration not stated), the inhibition was 1.67%.

Regarding `COCCOc1ccc(C(F)(F)F)cc1Nc1nc2ccccc2o1`, the inhibition is 11.7%.

On to `COc1cc(/C=N/OCC(=O)Nc2cc(C)on2)ccc1OCc1ccccc1`, for which the inhibition is 6.49%.

As for `CC1CCCN(c2c([N+](=O)[O-])cc(C(=O)O)cc2[N+](=O)[O-])C1` (configuration not stated), the inhibition was -5.57%.

Consider `O=[N+]([O-])c1ccc(N2CCCCC2)s1`, for which the inhibition is 48.3%.

`O=C(Cc1c[nH]c2ccccc12)NCc1ccc2c(c1)OCO2`: the inhibition is 8.71%.

For `CCOc1c(OC)ccc2c3c(c(=O)oc12)CCCC3`, the inhibition was 12.9%.

With `CCCOc1ccc2c3c(c(=O)oc2c1OCCC)CCCC3`, the inhibition is 30.6%.

In the case of `Cc1cc(CNC(=S)Nc2ccc(Br)cc2Cl)nn1C`, the inhibition was 9.6%.

As for `Cc1cccc(-n2c(O)c(C=Nc3ccc(O)cc3)c3ccccc3c2=O)n1`, the inhibition was -0.55%.

For `CCOc1ccc(-n2c(O)c(C=Nc3ccc(N4CCOCC4)cc3)c(=O)[nH]c2=O)cc1`, the inhibition is -4.71%.

As for `COc1cc(CN=Cc2c(O)n(C(C)(C)C)c(=O)[nH]c2=O)cc(OC)c1`, the inhibition is -1.21%.

On to `Cc1ccc(N=Cc2c(O)n(-c3ccc(C)cc3)c(=O)[nH]c2=O)cc1`, for which the inhibition was -7.29%.

Regarding `COc1ccc(N=Cc2c(O)n(-c3cccc(C)n3)c(=O)c3ccccc23)cc1`, the inhibition was 16.8%.

As for `CCOc1ccccc1-n1c(O)c(C=Nc2ccc(N(CC)CC)cc2)c(=O)[nH]c1=O`, the inhibition was -4.16%.

Take `CCN(CC)c1ccc(N=Cc2c(O)n(-c3ccc(OC)cc3)c(=O)[nH]c2=O)cc1`: the inhibition was -3.8%.

As for `CCOc1ccc(N=Cc2c(O)n(Cc3ccccc3)c(=S)[nH]c2=O)cc1`, the inhibition was 72.9%.

Consider `O=C(O)c1ccc(CSc2nc3ccc(N4C(=O)C5C6C=CC(C6)C5C4=O)cc3s2)cc1` (configuration not stated), for which the inhibition was -3.36%.

On to `CN=C1SC(CC(=O)Nc2ccccc2F)C(=O)N1C` (configuration not stated), for which the inhibition was -3.74%.

As for `COc1cccc(NC(=S)NNC(=O)c2ccccc2OC(F)F)c1`, the inhibition was -13.3%.

As to `COc1ccc(C)cc1N(C(=O)CNC(=O)c1ccco1)C(C(=O)NC1CCCC1)c1cccnc1` (configuration not stated), the inhibition was -8.51%.

With `COc1cccc(-c2nn(-c3ccccc3)cc2CN(C)Cc2ccon2)c1`, the inhibition is -3.56%.

As for `CN(C)S(=O)(=O)c1ccc2oc(SCC(N)=O)nc2c1`, the inhibition is -16.7%.

As for `CC1=NN(C(=O)COc2ccccc2)C(O)(c2cccnc2)C1` (configuration not stated), the inhibition was -1.6%.

As for `COc1ccc(CCN(C)CC(O)c2ccccc2)cc1OC` (configuration not stated), the inhibition was 1.49%.

On to `CCOc1ccc(-n2c(O)c(C=Nc3ccc(NC(C)=O)cc3)c(=O)[nH]c2=O)cc1`, for which the inhibition was 4.04%.

As for `CCOc1ccc(-n2c(O)c(C=Nc3ccc(N(CC)CC)cc3)c(=O)[nH]c2=O)cc1`, the inhibition was -0.69%.

For the compound `CC1CCCN(c2nc3c(c(=O)[nH]c(=O)n3C)n2CCSc2ncccn2)C1` (configuration not stated), the inhibition was 2.85%.

`COC(=O)C1C2c3ccccc3OC1(C)N=c1s/c(=C/c3cnn(C)c3)c(=O)n12` (configuration not stated): the inhibition was 58.3%.

On to `COC(=O)C1C2c3ccccc3OC1(C)N=c1s/c(=C/c3cn(C)nc3C)c(=O)n12` (configuration not stated), for which the inhibition was -3.65%.

Regarding `Cc1c(C)[n+](=O)c2c(n1[O-])C(Br)CCC2Br` (configuration not stated), the inhibition was 0.09%.

Regarding `NC(=O)Oc1cccc(OC(N)=O)c1`, the inhibition was -7.05%.

As to `COC(=O)c1cccc(NC(N)=S)c1`, the inhibition was 2.04%.

Consider `C#CCOc1ccc(Br)cc1/C=N/O`, for which the inhibition is 7.55%.

For the compound `O=C(NCc1cccs1)c1cc(-c2ccncc2)nc2ccc(Br)cc12`, the inhibition is 71.8%.

Regarding `Cc1cc(N)n2ncc(-c3cccc(Br)c3)c2n1`, the inhibition is 22.8%.

Turning to `O=C(O)CSC1c2ccccc2C(=O)N1c1ccccc1` (configuration not stated), the inhibition is -1.63%.

`CC(C)CNC(=O)Cn1c(=O)c2c(ncn2CC(C)C)n(Cc2ccccc2)c1=O`: the inhibition was 7.42%.

As to `Cc1ccc(NC(=S)NNC(=O)c2ccco2)cc1`, the inhibition is 7.01%.

For the compound `O=C(Nc1ncc(Cc2cccc([N+](=O)[O-])c2)s1)c1ccco1`, the inhibition is 1.37%.

`O=C(Nc1ncc(Cc2ccccc2Cl)s1)c1ccc(-c2cccc([N+](=O)[O-])c2)o1`: the inhibition is -0.67%.

On to `COC(=O)c1ccc(OCC(O)CN2C(=O)NC(C)(C)C2=O)cc1` (configuration not stated), for which the inhibition is -2.31%.

Consider `CN(C)C(CNC(=O)c1cc(S(=O)(=O)N(C)c2ccccc2)ccc1Cl)c1cccs1` (configuration not stated), for which the inhibition was -3.17%.

For the compound `Cc1occc1C(=O)N/N=C/C1=C(N2CCOCC2)C(=C\c2ccc(Cl)cc2)/CC1`, the inhibition is -4.7%.

`O=C(NCc1cccnc1)c1ccc(COc2ccccc2Br)cc1`: the inhibition was 12%.
